Drawing on PubChem BioAssay AID686979 (National Center for Advancing Translational Sciences (NCATS), 2013), this text covers Potency and activity change, negative = growth inhibition for 99 compounds.

“And” between values parts separate entries of the source, which are not always exact repeats. Identical values can stand only once. In all, about 420,000 compounds went through this assay and about 50,000 (12%) were called active. Where a call stands in place of a potency, no number is given. Inconclusive results (about 26%) are left out. Calls follow the shape of the dose curve; as a rule, active = well fitted inhibition curve with a large enough effect; inconclusive = small, poorly fitted or top-dose-only effect; inactive = flat fitted curve, though single readings scatter. For the sample, actives were picked, then their nearest neighbours and some compounds at random. Where a structure was tested more than once in an assay, its records may differ in their call.
Potency is read from the fitted curve at half-maximal effect.

The assay is described as follows: qHTS for Inhibitors of human tyrosyl-DNA phosphodiesterase 1 (TDP1): qHTS in cells in presence of CPT. Also: nearly all actives have a fitted effect of over 55% in size. As to conditions: chicken DT40 Tdp1-/-;hTDP1 cells + 20 nM CPT, ATP luminescence, 48 h; series mostly up to 46.2 µM. A digest of the protocol:
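Chicken DT40 Tdp1-/- cells complemented with human TDP1, 400 cells/well, exposed to compounds plus 20 nM camptothecin for at least 48 h at 37 C; viability read as ATP content by CellTiter-Glo luminescence.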
In general terms: qHTS replaces the single test concentration by a dilution series.
`N#Cc1cccc(NC(=O)CN2CCCCCC2)c1`: the Potency result was “inactive”. Same read-out and setting: with `CN1CCN(C(CNC(=O)c2ccccc2F)c2ccc3c(c2)OCO3)CC1` (centres undefined) the entry was “inactive”. For the compound `O=C(Nc1nc(-c2ccncc2)cs1)C1COc2ccccc2O1` (centres undefined), the Potency was 20.6 µM (active).

`Cc1ccc(S(=O)(=O)CC(=O)Nc2nnc(C)s2)cc1`: the Potency entry is “inactive”. For `O=C(NNC1=C(C(=O)C(F)(F)F)CCC1)c1ccncc1`, the Potency is 1.64 µM (active). Consider `CC(C)Cn1c(SCC(=O)Nc2ccc(Cl)cc2F)nc(O)cc1=O`, for which the Potency entry was “inactive”. On the same count and under the same terms, with `Cc1nc(S(=O)(=O)c2ccc(Br)cc2)nc2c1CCC2` the entry was “inactive”; with `COc1ccccc1CNC(=O)CS(=O)(=O)c1cccc2nsnc12`, “inactive”. On to `COc1ccc(N2CCN(C(=O)c3ccc4c(Cl)c5c(nc4c3)CCCC5)CC2)cc1`, for which the Potency result was “inactive and 20.6 µM (active)”. `FC(F)(F)C1CCCN(c2nsc3ccccc23)C1` (centres undefined): the Potency is 2.31 µM (active). Still for that read-out and setting: as for `CCCNC(=O)c1ccc(Cl)c(Cl)c1`, the entry is “inactive”; as for `Cc1ccc(-n2c(SCC(=O)N/N=C/C=C/c3ccccc3[N+](=O)[O-])nc3ccccc3c2=O)cc1`, “inactive”.

Take `O=C(NC1CCC(O)CC1)c1ccccc1OCc1ccc(F)cc1` (centres undefined): the Potency result is “inactive”. The same measure, in the same setting: as for `CCCCc1ccc(NC(=O)CN2C(=O)NC(Cc3ccccc3)C2=O)cc1` (centres undefined), the entry is “inactive”; as for `CCc1ccccc1OCC(=O)Nc1ccc2c(c1)OCCO2`, “inactive”.

`CC(=O)N1c2ccc(S(=O)(=O)NCCC(=O)N(C)C3CCCCC3)cc2CC1C` (centres undefined): the Potency is 10.3 µM (active).

`CCOc1cc2[nH]c(=O)n(Cc3ccc(C(=O)NCCN(CC)CC)cc3)c(=O)c2cc1OCC`: the Potency result was “inactive”.

For the compound `CC(=O)NN=C(C)c1ccc(NC(=O)C2CC2)cc1`, the Potency entry is “inactive”. As for `CCOC(=O)c1nnn2c3ccccc3c(=O)n(C)c12`, the Potency entry is “inactive”. The same measure, in the same setting: with `COc1cccc2cc(C(N)=O)/c(=N\NC(=O)c3ccccc3)oc12` the entry was “inactive”. Same read-out and setting: with `COc1ccc(C(=O)OCC(=O)Nc2ccc3[nH]c(=O)[nH]c3c2)c(OC)c1OC` the entry was “inactive”; with `COc1ccc(OC)c(C(=O)c2ccc(Cl)cc2)c1`, “inactive”. Same read-out and setting: as for `COCCNc1cc(-c2c(C)noc2C)ncn1`, the entry is “inactive”; as for `COc1cccc(CN2CCN(Cc3ccc4cccc(F)c4n3)CC2CCO)c1` (centres undefined), “inactive”; as for `Cc1ccccc1C(=O)N1CCN(c2ccc(NC(=O)c3cccs3)cc2)CC1`, 18.4 µM (active). `CC(C)CC(CCc1ccccc1)OS(N)(=O)=O` (centres undefined): the Potency entry was “inactive”. Same read-out and setting: with `O=C(O)c1ccccc1-c1ccccc1C(=O)NCc1cccnc1` the entry was “inactive”; with `COc1c(F)c(F)c(-c2csc(N)n2)c(F)c1F`, “inactive”; with `COc1ccccc1CNC(=O)Cn1cc2c(n1)CCCC2`, “inactive”. Consider `CCOC(=O)N1CCN(S(=O)(=O)c2ccc(OC)cc2)CC1`, for which the Potency entry was “inactive”. The same measure, in the same setting: as for `CCc1cc2c(cc3c(=O)n(CC(=O)N4CCN(c5cc(Cl)ccc5C)CC4)nc(CC)n32)s1`, the entry is “inactive”. As for `O=C(c1cc(-c2ccc(O)cc2)on1)N1CCCc2ccccc21`, the Potency result is “inactive”. Turning to `N#Cc1cccc(CN2CCC(=O)N([C@H](CO)c3ccccc3)CC2)c1`, the Potency entry was “inactive”. With `CCOC(=O)C1=C(CNC2CCCCC2)NC(=O)NC1c1cc(C)ccc1C` (centres undefined), the Potency was 25.9 µM (active). Still for that read-out and setting: as for `CCc1c(C)nc2cc(C)[nH]n2c1=O`, the entry is “inactive”. Regarding `CC(C)c1ccc(NC(=O)C2CCN(c3nc(-c4ccc(C(C)C)cc4)no3)CC2)cc1`, the Potency was 13 µM (active). Turning to `Cc1ccc(OCC(=O)OCc2cc(=O)n3nc(C4CC4)sc3n2)cc1C`, the Potency entry was “inactive”. The same measure, in the same setting: as for `Cc1ccc(C)c(N2CCN(C(=O)Cc3c(C(=O)O)c(C)cn3C)CC2)c1`, the entry is “inactive”. Take `COc1ccc(NC2CCCN(C(=O)c3ccccc3-c3ncc[nH]3)C2)cc1` (centres undefined): the Potency entry is “inactive”. Same read-out and setting: as for `Clc1ccc(-c2nnc(-c3ccccc3)nc2N2CCSCC2)cc1`, the figure is 16.4 µM (active); as for `CN(C)c1nc(-c2cccnc2)nc(-c2ccc(Cl)cc2)c1C#N`, “inactive”. Still for that read-out and setting: as for `COc1ccc(S(=O)(=O)N2CCN(C(=O)N(C)C)C2C)cc1` (centres undefined), the entry is “inactive”. On the same count and under the same terms, as for `O=C(NCCc1ccccc1)C(=O)NCC(c1ccco1)S(=O)(=O)c1ccccc1` (centres undefined), the entry is “inactive”. Take `Cc1cc(C)c(C(=O)CSc2nc(C)cc(=O)[nH]2)c(C)c1`: the Potency result is “inactive”.

Consider `COc1ccccc1-c1nnc(-c2ccc(F)cc2)o1`, for which the Potency result was “inactive”. Still for that read-out and setting: with `Cc1c(Br)ccc(NC(=O)COc2ccccc2C(N)=O)c1C` the entry was “inactive”; with `COc1cc2c(cc1OC)CN(C(=O)c1cc(=O)c3ccccc3o1)CC2`, 4.11 µM (active); with `Cc1noc(C)c1-c1nc(Nc2ccccc2)c2ccccc2n1`, “inactive”.

`O=C(OCc1cn(-c2ccc(Cl)c(Cl)c2)nn1)c1ccccc1Cl`: the Potency entry is “inactive”. On the same count and under the same terms, with `CCN(CC(=O)Nc1c(F)cccc1F)C(=O)c1ccc(Sc2nncn2C)c([N+](=O)[O-])c1` the entry was “inactive”. As to `O=C(O)c1ccccc1OCc1ccccc1Cl`, the Potency entry is “inactive”. For `COCCCN1C(=O)C(=O)/C(=C(/O)c2ccc(S(=O)(=O)N3CCOCC3)cc2)C1c1ccc(F)cc1` (centres undefined), the Potency result was “inactive”. `COC(=O)c1sc(-c2ccc(C(C)(C)C)cc2)cc1NC(=O)/C=C/C(=O)O`: the Potency was 4.61 µM (active).

Regarding `CC(C)=CCC/C(C)=C/CC/C(C)=C/CC/C(C)=C/CO`, the Potency entry is “inactive”. Regarding `COCCNC(=O)C(c1ccc(C)cc1)N(C(=O)CCC(=O)Nc1ccccn1)c1cccc(C)c1` (centres undefined), the Potency result was “inactive”.

On to `Cc1cc(Br)cn2c(Cc3ccccc3C(F)(F)F)c(C3CCCCC3)nc12`, for which the Potency entry was “inactive”. In the case of `Cc1nc2cc(NC(=O)NCc3ccccc3)ccc2o1`, the Potency entry is “inactive”.

Take `CCc1ccnc(NS(=O)(=O)c2ccc3c(c2)OCCO3)c1`: the Potency result is “inactive”. Same read-out and setting: with `O=c1cc(COc2cccc(C(F)(F)F)c2)nc2sc3c(n12)CCCC3` the entry was “inactive”; with `COCCSc1nnc(NC(=O)CCS(=O)(=O)Cc2ccccc2)s1`, “inactive”. Still for that read-out and setting: with `COc1ccc2c(c1)C(C)=CC(C)(C)N2C(=O)CNCc1ccc2c(c1)OCO2` the figure was 20.6 µM (active); with `CC(=O)c1sc(N)nc1C`, “inactive”; with `CC(=O)NC(=O)c1ccccc1O`, “inactive”.

As to `O=C(O)CSCc1nc2ccccc2s1`, the Potency result is “inactive”. The same measure, in the same setting: with `CCOc1cc(NC(=S)NCc2ccco2)c(OCC)cc1NC(=O)c1ccco1` the entry was “inactive”; with `Cc1ccc(Nc2cc(=O)n(C3CCCCC3)c(=O)[nH]2)cc1C`, “inactive”; with `O=c1ccc(-c2ccc(S(=O)(=O)Nc3ccccc3)o2)n[nH]1`, “inactive”. Turning to `Cc1cccc(-n2cc(CN3CCN(C(=O)c4ncn[nH]4)CC3)c(-c3cccc(F)c3)n2)c1`, the Potency result was “inactive”. As for `COc1ccc(C)cc1N1C(=O)[C@@H]2C[C@H]1CN2Cc1cccc(OC)c1O`, the activity change, negative = growth inhibition was -12.7% [at 9.04 µM] (inactive). Take `O=C(COC(=O)c1cccc(Cl)c1)Nc1ccc2[nH]c(=O)[nH]c2c1`: the Potency entry is “inactive”. With `COc1ccc(S(=O)(=O)N2CCOC2CNC(=O)C(=O)NCc2ccncc2)cc1C` (centres undefined), the Potency entry is “inactive”. The same measure, in the same setting: as for `CC(C)NC(=O)NNc1c(Cl)cncc1Cl`, the entry is “inactive”; as for `Cc1ccc(NC(=O)CSc2nnc(COc3ccccc3C)o2)cc1`, “inactive”. Same read-out and setting: as for `Cc1cc(C(=O)N2CCN(c3ccccn3)CC2)c(C)o1`, the figure is 17.8 µM (active). The same measure, in the same setting: with `CC(NC(=O)CNC(=O)Cc1cccc2ccccc12)c1ccc(S(N)(=O)=O)cc1` (centres undefined) the entry was “inactive”.

For `COc1ccccc1N1CCN(C(=O)c2cc(=O)c3cc(C)cc(C)c3o2)CC1`, the Potency was 0.0052 µM (active). On to `CCC(C(=O)Nc1c(C)cccc1C)n1c(-c2cc(C)cs2)nc2ccccc21` (centres undefined), for which the Potency result was “inactive”. On the same count and under the same terms, with `CCCCn1c(N)c(N(CC(C)C)C(=O)c2ccc(Br)o2)c(=O)[nH]c1=O` the entry was “inactive”. Same read-out and setting: with `Cc1cccc(NC(=O)CSc2nnc(-c3ccco3)o2)c1` the entry was “inactive”; with `CCOC(=O)C(=Cc1ccccc1)C(=O)c1ccccc1`, 18.4 µM (active); with `CC1CCN(C(=O)COC(=O)c2cc(=O)[nH]c3ccccc23)CC1`, “inactive”. On the same count and under the same terms, with `COc1cc2c(cc1OC)C(c1ccncc1)CC(=O)N2` (centres undefined) the entry was “inactive”; with `CCOc1ccccc1N1CN(Cc2ccccc2)CNC1=S`, “inactive”. Take `Cc1nc2c(-c3ccccc3)c(C)[nH]n2c(=O)c1Cl`: the Potency result is “inactive”. Same read-out and setting: as for `COc1ccccc1N(CC(=O)N/N=C(\C)c1ccccc1O)S(=O)(=O)c1ccc(C)cc1`, the entry is “inactive”; as for `COc1ccccc1/C=C1\SC(=O)N(CCC(=O)N(C)C2CCS(=O)(=O)C2)C1=O` (centres undefined), “inactive”. With `COC(=O)CSC1=C(C#N)C(c2ccccc2OC)C(C(=O)OC)C(=O)N1` (centres undefined), the Potency entry was “inactive”.

Take `CCCCN(C(=O)C(CCSC)N1C(=O)c2ccccc2C1=O)c1c(N)n(CCC)c(=O)[nH]c1=O` (centres undefined): the Potency entry is “inactive”. Regarding `O=c1c(=O)n(Cc2c(F)cccc2Cl)ccn1Cc1ccccc1`, the Potency entry was “inactive”. The same measure, in the same setting: with `O=C(Nc1ccc(S(=O)(=O)Nc2nccs2)cc1)c1cc(-c2ccncc2)nc2ccccc12` the entry was “inactive”. Turning to `CN(C)c1nnnn1-c1ccc(Cl)cc1`, the Potency result was “inactive”. For the compound `CN(C(=O)CN1CCN(c2cc(-c3ccc(OCc4ccccc4)cc3)ncn2)CC1)c1ccccc1`, the Potency is 18.4 µM (active).

With `O=C(COC(=O)c1ccc(F)cc1)Nc1nc2ccc([N+](=O)[O-])cc2s1`, the Potency result is “inactive”.

Regarding `O=C(Nc1ccc(Br)cn1)c1ccc([N+](=O)[O-])o1`, the Potency was 2.06 µM (active). Regarding `O=S(=O)(c1ccccc1)c1nc(-c2ccc(Cl)cc2Cl)oc1N1CCCCC1`, the Potency was 14.6 µM (active). The same measure, in the same setting: as for `CC1(C)CC(CNCCC(c2ccc(F)cc2)c2ccco2)CCO1` (centres undefined), the figure is 25.9 µM (active); as for `CCN(C[C@H]1N[C@@](CC)(C(=O)OC)[C@H]2C(=O)N(Cc3ccccc3)C(=O)[C@@H]12)S(=O)(=O)c1ccccc1`, “inactive”. For `Cc1n[nH]c(C)c1S(=O)(=O)N1CCCC(C(=O)Nc2ccc(Br)cc2)C1` (centres undefined), the Potency entry was “inactive”.

Take `COc1ccccc1C(=O)OCC(=O)Nc1cccc(S(=O)(=O)NC2=NCCCCC2)c1`: the Potency result is “inactive”.
